The text below walks through data of PubChem BioAssay (EPA / NIEHS).

Several values for one entry are separate records, joined by “and”; a condition that tells them apart may be missing. Identical values can stand only once. The source holds several records for some structures; these can differ, active in one and inactive in another. Activity calls are given as the source filed them. Rule for the calls: active = hit-call score of the fitted dose curve at least 0.9, where 1 is the maximum; inactive = score below 0.9.

Read-out in this test: Vascular endothelial growth factor receptor 2 (Homo sapiens) (UniProt P35968)
Briefly: BSK_4H_VEGFRII: BioMAP Diversity Plus: 4H Assay for Vascular endothelial growth factor receptor 2 (VEGFR2) Biomarker Activity (AID 2283031). Particulars: primary human endothelial cells (HUVEC); actives raise or lower the signal. How it is done:
BSK_4H is a cell-based, multiplexed-readout assay that uses umbilical vein endothelium, a human vascular primary cell, with measurements taken at 24 hours after chemical dosing in a 96-well plate.BSK_4H_VEGFRII is an assay component measured in the BSK_4H assay. It measures VEGFRII antibody related to regulation of gene expression using ELISA technology.Data from the assay component BSK_4H_VEGFRII was analyzed into 1 assay endpoint. This assay endpoint, BSK_4H_VEGFRII, was analyzed with bidirectional fitting relative to DMSO as the negative control and baseline of activity. Using a type of binding reporter, gain or loss-of-signal activity can be used to understand changes in the signaling as they relate to the gene KDR. Furthermore, this assay endpoint can be referred to as a primary readout, because this assay has produced multiple assay endpoints where this one serves a signaling function. To generalize the intended target to other relatable targets, this assay endpoint is annotated to the kinase intended target family, where the subfamily is receptor tyrosine kinase.
The levels of cell surface (or secreted, indicated by the prefix "s") biomarker endpoints were measured by ELISA. Overt cytotoxicity to cells in confluent adherent cultures (all systems other than the BT system) was assessed by measuring total protein levels using sulforhodamine B (SRB) staining in parallel cultures at the time of biomarker measurements, indicated as SRB endpoints. For proliferation assays for adherent cell types, individual cell types are cultured at sub-confluence and relative cell numbers quantified by SRB staining at time points optimized for each system (48 h: 3C and CASM3C systems; 72 h: BT and HDF3CGF systems; 96 h: SAg system). SRB was performed by staining cells with 0.1% SRB after fixation with 10% TCA and reading wells at 560 nm.Viability and proliferation of PBMC (T cells) was quantified by Alamar Blue reduction for the SAg and BT systems. For PBMC viability (referred to as PBMC Cytotoxicity within the assay endpoint names), cells were plated (75,000/well in a 96-well plate) and then chemical samples added for 1 h before addition of activators, SEB and TSST-1 (20 ng/mL final concentration each). Cells were incubated for 90 h. Then, Alamar Blue (20 uL/well) (Invitrogen, Cat DAL1100) was added for 6 h, and the plates were read with a fluorescence microplate reader at 546/580 nm (excitation/emission). For PBMC proliferation, cells were plated and activated as above but incubated for only 16 h prior to addition of Alamar Blue. Plates were read after 6 h.
Consider `O=C(O)COc1ccc(Cl)cc1Cl`, for which the result was inactive. One may read the AC50 as the concentration at which the activity in the assay is half-maximal. Regarding `CCC(C)(NC(=O)c1cc(Cl)c(C)c(Cl)c1)C(=O)CCl` (stereo not given), the concentration at half-maximal activity (AC50) is 20 µM (active). Consider `O=[N+]([O-])/N=C1\NCCN1Cc1ccc(Cl)nc1`, for which the result was inactive. Still for that read-out and setting: the value for `CCS(=O)(=O)c1cccnc1S(=O)(=O)NC(=O)Nc1nc(OC)cc(OC)n1` was “inactive”; that for `O=C1c2ccccc2C(=O)N1SC(Cl)(Cl)Cl` was “inactive”.

`CCC(C)(C)C(=O)OC1=C(c2ccc(Cl)cc2Cl)C(=O)OC12CCCCC2`: the result was inactive. On the same count and under the same terms, for `CCCN(CCC)c1c([N+](=O)[O-])cc(C(F)(F)F)cc1[N+](=O)[O-]` the value was “inactive”.

For the compound `COc1nn(CSP(=S)(OC)OC)c(=O)s1`, the outcome was inactive. Consider `N#Cc1c(Cl)c(Cl)c(Cl)c(C#N)c1Cl`, for which the half-maximal activity concentration (AC50) was 1.44 µM (active). For `CC1(c2ccc(Oc3ccccc3)cc2)OC(=O)N(Nc2ccccc2)C1=O` (stereo not given), the concentration at half-maximal activity (AC50) is 20 µM (active). Regarding `Cc1cc(C)nc(NC(=O)NS(=O)(=O)c2ccccc2C(=O)OC2COC2)n1`, the outcome was inactive. `CCc1ccc(C(=O)NN(C(=O)c2cc(C)cc(C)c2)C(C)(C)C)cc1`: the outcome was inactive.

As to `CN1CSC(=S)N(C)C1`, the outcome was inactive.

In the case of `Clc1ccccc1-c1nnc(-c2ccccc2Cl)nn1`, the outcome was inactive. Consider `O=S1OCC2C(CO1)C1(Cl)C(Cl)=C(Cl)C2(Cl)C1(Cl)Cl` (stereo not given), for which the concentration at half-maximal activity (AC50) was 34.8 µM (active).

For the compound `COc1cc(OC)nc(NC(=O)NS(=O)(=O)c2cc(NC=O)ccc2C(=O)N(C)C)n1`, the outcome was inactive. In the case of `COP(=O)(OC)OC=C(Cl)Cl`, the result was inactive. Take `CC(C)(C)C(O)/C(=C\c1ccc(Cl)cc1Cl)n1cncn1` (stereo not given): the AC50 was 27.4 µM (active). Turning to `COP(=S)(OC)Oc1ccc([N+](=O)[O-])cc1`, the result was inactive.

As for `Cc1[nH]c(=O)n(C(C)(C)C)c(=O)c1Cl`, the result was inactive.

On to `OCCOc1ccccc1`, for which the outcome was inactive. `CCOC1Oc2ccc(OS(C)(=O)=O)cc2C1(C)C` (stereo not given): the result was inactive. As for `CC(C)OC(=O)Nc1cccc(Cl)c1`, the outcome was inactive. As for `CNC(=O)/C=C(\C)OP(=O)(OC)OC`, the outcome was inactive.

Take `O=[N+]([O-])c1c(Cl)c(Cl)c(Cl)c(Cl)c1Cl`: the outcome was inactive. Turning to `CCC(C)Nc1c([N+](=O)[O-])cc(C(C)(C)C)cc1[N+](=O)[O-]` (stereo not given), the AC50 is 21 µM (active). Regarding `O=C(O)C(F)(F)C(F)(F)C(F)(F)C(F)(F)C(F)(F)C(F)(F)C(F)(F)F`, the outcome was inactive.

Regarding `COP(=S)(OC)Oc1ccc(SC)c(C)c1`, the result was inactive. Consider `Oc1cc(Cl)ccc1Oc1ccc(Cl)cc1Cl`, for which the AC50 was 6.66 µM (active) and 9.59 µM (active); the outcome was inactive. As to `Oc1ccc(Cl)cc1Cc1ccccc1`, the half-maximal activity concentration (AC50) was 23.8 µM (active) and the outcome was inactive.

As for `CNC(=O)Oc1ccccc1OC(C)C`, the result was inactive.

For the compound `CNC(=O)Oc1cccc(N=CN(C)C)c1`, the result was inactive.

Consider `COC(=O)c1ccccc1S(=O)(=O)NC(=O)N(C)c1nc(C)nc(OC)n1`, for which the result was inactive. For the compound `CC[C@H](C)[C@H]1O[C@]2(C=C[C@@H]1C)C[C@@H]1C[C@@H](C/C=C(\C)[C@@H](O[C@H]3C[C@H](OC)[C@@H](O[C@H]4C[C@H](OC)[C@@H](O)[C@H](C)O4)[C@H](C)O3)[C@@H](C)/C=C/C=C3\CO[C@@H]4[C@H](O)C(C)=C[C@@H](C(=O)O1)[C@]34O)O2` (tested in a mixture with another compound), the concentration at half-maximal activity (AC50) is 5.27 µM (active). Take `O=C(Nc1ccccc1)Nc1cnns1`: the outcome was inactive. In the case of `O=C(O)CCCOc1ccc(Cl)cc1Cl`, the result was inactive.

As for `ClC1C(Cl)C(Cl)C(Cl)C(Cl)C1Cl` (stereo not given), the outcome was inactive. As for `COC(=O)c1ccccc1CS(=O)(=O)NC(=O)Nc1nc(OC)cc(OC)n1`, the result was inactive.
